Results as given in PubChem BioAssay (NCATS).
Inconclusive results are not listed. The source made the active and inactive calls. The call rests on the fitted dose curve; in most records, active means well fitted cell-killing curve with a large enough effect; inconclusive means small, poorly fitted or top-dose-only effect, or effect the other way; inactive means flat fitted curve, though single readings scatter.

What was measured:
Test in all cases: Primary qHTS to identify gynecologic anti-cancer compounds using libraries of approved drugs and bioactive compounds (AID 1345084); further: nearly all actives have a fitted effect of over 55% in size
[1] = tested on: C33A; settings: Gynecologic cancer cell panel viability, ATPlite luminescence, 48 h; series mostly up to 57.5 µM
Outline: (§1)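 Cell viability after 48 h drug treatment, ATPlite luminescence readout; five doses.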

[2] = tested on: CAOV3; settings: Gynecologic cancer cell panel viability, ATPlite luminescence, 48 h; series mostly up to 57.5 µM
Outline: as §1

[3] = tested on: CASKI; settings: Gynecologic cancer cell panel viability, ATPlite luminescence, 48 h; series mostly up to 57.5 µM
Outline: as §1

[4] = tested on: Es-2; settings: Gynecologic cancer cell panel viability, ATPlite luminescence, 48 h; series mostly up to 57.5 µM
Outline: as §1

[5] = tested on: HeLa; settings: Gynecologic cancer cell panel viability, ATPlite luminescence, 48 h; series mostly up to 57.5 µM
Outline: as §1

[6] = tested on: Hek293T; settings: Gynecologic cancer cell panel viability, ATPlite luminescence, 48 h, control line for the selectivity index; series mostly up to 57.5 µM
Outline: as §1

[7] = tested on: JEG-3; settings: Gynecologic cancer cell panel viability, ATPlite luminescence, 48 h; series mostly up to 57.5 µM
Outline: as §1

[8] = tested on: OV90; settings: Gynecologic cancer cell panel viability, ATPlite luminescence, 48 h; series mostly up to 57.5 µM
Outline: as §1

[9] = tested on: PA-1; settings: Gynecologic cancer cell panel viability, ATPlite luminescence, 48 h; series mostly up to 57.5 µM
Outline: as §1

[10] = tested on: SKOV3; settings: Gynecologic cancer cell panel viability, ATPlite luminescence, 48 h; series mostly up to 57.5 µM
Outline: as §1

[11] = tested on: Tov-21-G; settings: Gynecologic cancer cell panel viability, ATPlite luminescence, 48 h; series mostly up to 57.5 µM
Outline: as §1

[12] = tested on: Tov112D; settings: Gynecologic cancer cell panel viability, ATPlite luminescence, 48 h; series mostly up to 57.5 µM
Outline: as §1

Measured: Potency

O=C(Nc1ccc(-c2ccncc2)cc1)N[C@H](CO)c1ccccc1
inactive: [1] | [2] | [3] | [4] | [5] | [6] | [7] | [8] | [9] | [10] | [11] | [12]

COc1ccc(Cl)c(Nc2nc3ccccc3nc2NS(=O)(=O)c2cccc(NC(=O)C(C)(C)N)c2)c1
inactive: [1] | [2] | [3] | [4] | [5] | [6] | [7] | [8] | [9] | [10] | [11] | [12]

CC1(c2nc3c(C(N)=O)cccc3[nH]2)CCCN1 (configuration not stated)
inactive: [1] | [2] | [3] | [4] | [5] | [6] | [7] | [8] | [9] | [10] | [11] | [12]

CC1=CC(=O)CC(C)(C)[C@H]1/C=C/C(CO)O[C@@H]1O[C@H](CO)[C@@H](O)[C@H](O)[C@H]1O (some centres not stated)
inactive: [1] | [2] | [3] | [4] | [5] | [6] | [7] | [8] | [9] | [10] | [11] | [12]

Oc1ccc2nc(CN3CCC(Cc4ccccc4F)CC3)[nH]c2c1
inactive: [1] | [2] | [3] | [4] | [5] | [6] | [7] | [8] | [9] | [10] | [11] | [12]

C[C@@H](O)[C@H](NC(=O)c1ccc(C#Cc2ccc(CN3CCOCC3)cc2)cc1)C(=O)NO
inactive: [1] | [2] | [3] | [4] | [5] | [6] | [7] | [8] | [9] | [10] | [11] | [12]

CC[C@H](NC(=O)[C@H](CS(=O)(=O)CC1CC1)N[C@@H](c1ccc(F)cc1)C(F)(F)F)C(=O)C(=O)NC1CC1
inactive: [1] | [2] | [3] | [4] | [5] | [6] | [7] | [8] | [9] | [10] | [11] | [12]

CC1=C(C(=O)O)/C(=C\CO[C@@H]2O[C@H](CO)[C@@H](O)[C@H](O)[C@H]2O)C(OC(=O)/C=C\c2ccc(O)cc2)C1 (some centres not stated)
inactive: [1] | [2] | [3] | [4] | [5] | [6] | [7] | [8] | [9] | [10] | [11] | [12]

CCOC(=O)CCN(C(=O)c1ccc2c(c1)nc(CNc1ccc(C(=N)N)cc1)n2C)c1ccccn1
inactive: [1] | [2] | [3] | [4] | [5] | [6] | [7] | [8] | [9] | [10] | [11] | [12]

COc1ccc(-n2[nH]c(=O)c3[nH]c4cc(Cl)ccc4c(=O)c3c2=O)c(C)c1
inactive: [1] | [2] | [3] | [4] | [5] | [6] | [7] | [8] | [9] | [10] | [11] | [12]

CCOCc1nc2c(N)nc3ccccc3c2n1CC(C)(C)O
inactive: [1] | [2] | [3] | [4] | [5] | [6] | [7] | [8] | [9] | [10] | [11] | [12]

CC(C)(C)c1cc(Br)cc([C@H](CC(=O)O)NC(=O)CNC(=O)c2cc(O)cc(NC3=NCC(O)CN3)c2)c1 (some centres not stated)
inactive: [1] | [2] | [3] | [4] | [5] | [6] | [7] | [8] | [9] | [10] | [11] | [12]

CC(C)=CCC/C(C)=C/CO[C@@H]1O[C@H](CO)[C@@H](OC(=O)/C=C/c2ccc(O)cc2)[C@H](O[C@@H]2O[C@@H](C)[C@H](O)[C@@H](O)[C@H]2O)[C@H]1O
inactive: [1] | [2] | [3] | [4] | [5] | [6] | [7] | [8] | [9] | [10] | [11] | [12]

COC(=O)CCc1cc2ccoc2c(OC)c1O[C@@H]1O[C@H](CO)[C@@H](O)[C@H](O)[C@H]1O
inactive: [1] | [2] | [3] | [4] | [5] | [6] | [7] | [8] | [9] | [10] | [11] | [12]

C/C=C(/COC(=O)/C(C)=C/C)C(=O)OC(CC)c1ccc(OC)c(OC)c1 (configuration not stated)
inactive: [1] | [2] | [3] | [4] | [5] | [6] | [7] | [8] | [9] | [10] | [11] | [12]

COC(=O)C1=CO[C@@H](O[C@@H]2O[C@H](CO[C@@H]3O[C@H](COC(=O)/C=C/c4cc(OC)c(O)c(OC)c4)[C@@H](O)[C@H](O)[C@H]3O)[C@@H](O)[C@H](O)[C@H]2O)[C@@H]2C(CO)=CC[C@H]12
inactive: [1] | [2] | [3] | [4] | [5] | [6] | [7] | [8] | [9] | [10] | [11] | [12]

COC(=O)C12C(=O)C(C)=C(O)C1(C)C(C)=CC1C3(CO)CCC(O)C(C)(C)C3CCC12C (configuration not stated)
inactive: [1] | [2] | [3] | [4] | [5] | [6] | [7] | [8] | [9] | [10] | [11] | [12]

CC[C@@H](O)C[C@@H]1C(C)=C[C@@H]2CCCC[C@@H]2[C@@]1(C)C(=O)O
inactive: [1] | [2] | [3] | [4] | [5] | [6] | [7] | [8] | [9] | [10] | [11] | [12]

CCOC(=O)c1sc(NC(=O)[C@H](C(C)C)n2c(=O)[nH]c3ccccc3c2=O)nc1C
inactive: [1] | [2] | [3] | [4] | [5] | [6] | [7] | [8] | [9] | [10] | [11] | [12]

CC1(C(=O)O)CCCC2(C)C3CCC4CC3(CCC12)CC4=O (configuration not stated)
inactive: [1] | [2] | [3] | [4] | [5] | [6] | [7] | [8] | [9] | [10] | [11] | [12]

O=C(O)c1cccc(S(=O)(=O)N2CCc3ccccc3C2)c1
inactive: [1] | [2] | [3] | [4] | [5] | [6] | [7] | [8] | [9] | [10] | [11] | [12]

C=C1CCC2C(C)(C(=O)O)CCCC2(C)C1CC/C(=C\CO)CO (configuration not stated)
inactive: [1] | [2] | [3] | [4] | [5] | [6] | [7] | [8] | [9] | [10] | [11] | [12]

COC(=O)c1ccccc1O[C@@H]1O[C@H](CO)[C@@H](O)[C@H](O)[C@H]1O[C@@H]1O[C@@H](C)[C@H](O)[C@@H](O)[C@H]1O
inactive: [1] | [2] | [3] | [4] | [5] | [6] | [7] | [8] | [9] | [10] | [11] | [12]

CC(C)CC(=O)O[C@@H]1OC=C(CO[C@@H]2O[C@H](CO)[C@@H](O)[C@H](O)[C@H]2O)[C@H]2[C@@H]3O[C@H]3[C@@](O)(CO)[C@@H]12
inactive: [1] | [2] | [3] | [4] | [5] | [6] | [7] | [8] | [9] | [10] | [11] | [12]

CCC(C)C(=O)OC1CC(C)C=C2C=CC(C)C(CCC(O)CC(O)CC(=O)O)C21 (configuration not stated)
inactive: [1] | [2] | [3] | [4] | [5] | [6] | [7] | [8] | [9] | [10] | [11] | [12]

C=CC(C)(O)CC[C@H]1C(=C)CCC2[C@](C)(C(=O)O)CCC[C@@]21C (some centres not stated)
inactive: [1] | [2] | [3] | [4] | [5] | [6] | [7] | [8] | [9] | [10] | [11] | [12]

C=C[C@H]1C(O[C@@H]2O[C@H](CO)[C@@H](O)[C@H](O)[C@H]2O)OC=C2C(=O)N3CCc4c([nH]c5ccccc45)[C@H]3C[C@H]21 (some centres not stated)
inactive: [1] | [2] | [3] | [4] | [5] | [6] | [7] | [8] | [9] | [10] | [11] | [12]

CCCC(=O)NCCc1csc(-c2ccc(Cl)cc2)n1
inactive: [1] | [2] | [3] | [4] | [5] | [6] | [7] | [8] | [9] | [10] | [11] | [12]

CCCC(=O)C1CCN(c2ncnc3c2CN(C(=O)c2ccc(-c4ccccc4)cc2)CC3)CC1
inactive: [1] | [2] | [3] | [4] | [5] | [6] | [7] | [8] | [9] | [10] | [11] | [12]

CC(c1ncncc1F)C(O)(Cn1cncn1)c1ccc(F)cc1F (configuration not stated)
inactive: [1] | [2] | [3] | [4] | [5] | [6] | [7] | [8] | [9] | [10] | [11] | [12]

CC(C)=CCC[C@](C)(O)[C@H]1CC[C@]2(C)[C@@H]1[C@H](O)CC1[C@@]3(C)CC[C@H](O)C(C)(C)C3[C@@H](O[C@@H]3O[C@H](CO)[C@@H](O)[C@H](O)[C@H]3O[C@@H]3OC[C@@H](O)[C@H](O)[C@H]3O)C[C@]12C (some centres not stated)
inactive: [1] | [2] | [3] | [4] | [5] | [6] | [7] | [8] | [9] | [10] | [11] | [12]
